Values joined by “and” are separate entries in the source; they are usually repeats but may differ in a detail not shown here. Equal values may be shown once. The whole screen tested about 5,500 compounds, of which about 2,000 (36%) were called active. Not shown: some 18% with an inconclusive outcome. Rule as the data show it: active = normalized growth mostly below about 0.91 (no sharp cut-off); inconclusive = no clear call, values can overlap the other calls; inactive = mostly above about 0.92. Some of the results follow.
Test: chemical genetic growth profiling, strain panel (AID 1159580);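 also: tested at 20 µM; growth read once vehicle control cultures reached saturation at 30 °C; 1 = growth at the plate median or of vehicle wells; lower values mean less growth of the strain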
Settings: S. cerevisiae deletion strains, growth OD

Measured: normalized growth

CC1=C2CCC3C(CC[C@]4(C)C(=O)CCC34)[C@@]2(C)CCC1=O (some centres not stated)
inactive: locus YAL013W, strain DEP1, active compounds read low 0.961 | locus YAL026C, strain drs2, active compounds read low 0.978 | locus YAL030W, strain snc1, active compounds read low 0.993 | locus YBL061C, strain skt5, active compounds read low 0.997 | locus YBR009C, strain hhf1, active compounds read low 0.956 | locus YBR023C, strain chs3, active compounds read low 0.977 | locus YBR171W, strain sec66, active compounds read low 0.977 | locus YBR229C, strain ROT2, active compounds read low 0.981 | locus YBR231C, strain swc5, active compounds read low 1.04 | locus YBR279W, strain paf1, active compounds read low 0.972 | locus YCL011C, strain gbp2, active compounds read low 0.968 | locus YCL016C, strain dcc1, active compounds read low 0.947 | locus YCL029C, strain bik1, active compounds read low 0.969 | locus YCL061C, strain MRC1, active compounds read low 0.967 | locus YCL069W, strain vba3, active compounds read low 0.983 | locus YCR088W, strain abp1, active compounds read low 1.01 | locus YDL005C, strain med2, active compounds read low 0.993 | locus YDL035C, strain GPR1, active compounds read low 0.922 | locus YDL040C, strain nat1, active compounds read low 0.999 | locus YDL074C, strain BRE1, active compounds read low 0.915 | locus YDL101C, strain DUN1, active compounds read low 0.986 | locus YDL134C, strain PPH21, active compounds read low 0.981 | locus YDL185W, strain tfp1, active compounds read low 0.962 | locus YDR001C, strain nth1, active compounds read low 0.997 | locus YDR069C, strain doa4, active compounds read low 1 | locus YDR101C, strain arx1, active compounds read low 0.982 | locus YDR150W, strain NUM1, active compounds read low 0.986 | locus YDR159W, strain sac3, active compounds read low 0.998 | locus YDR162C, strain NBP2, active compounds read low 0.842 | locus YDR297W, strain sur2, active compounds read low 0.995 | locus YDR318W, strain mcm21, active compounds read low 0.941 | locus YDR334W, strain swr1, active compounds read low 1.01 | locus YDR335W, strain msn5, active compounds read low 0.961 | locus YDR388W, active compounds read low 0.946 | locus YEL003W, strain gim4, active compounds read low 0.971 | locus YEL037C, strain rad23, active compounds read low 0.985 | locus YEL061C, strain CIN8 (second series), active compounds read low 0.992 | locus YEL061C, strain CIN8, active compounds read low 0.967 | locus YER015W, strain faa2, active compounds read low 0.964 | locus YER016W, strain bim1, active compounds read low 0.991 | locus YER110C, active compounds read low 0.957 | locus YER111C, strain swi4, active compounds read low 0.989 | locus YER155C, strain BEM2 (second series), active compounds read low 0.904 | locus YER155C, strain BEM2, active compounds read low 0.997 | locus YER167W, strain BCK2, active compounds read low 0.931 | locus YFR010W, strain ubp6, active compounds read low 1.02 | locus YGL078C, strain dbp3, active compounds read low 0.947 | locus YGL086W, strain mad1, active compounds read low 0.936 | locus YGL167C, strain pmr1, active compounds read low 0.963 | locus YGL173C, strain kem1, active compounds read low 1 | locus YGL227W, strain vid30, active compounds read low 1.01 | locus YGL240W, strain doc1, active compounds read low 0.941 | locus YGL248W, strain PDE1, active compounds read low 0.981 | locus YGL253W, strain hxk2, active compounds read low 0.979 | locus YGR078C, strain PAC10, active compounds read low 0.959 | locus YGR135W, strain pre9, active compounds read low 0.902 | locus YGR229C, strain SMI1, active compounds read low 0.962 | locus YGR252W, strain gcn5, active compounds read low 0.836 | locus YHR013C, strain ard1, active compounds read low 0.943 | locus YHR027C, strain rpn1, active compounds read low 0.995 | locus YHR030C, strain SLT2, active compounds read low 0.975 and 0.95 | locus YHR079C, strain IRE1 (second series), active compounds read low 0.986 | locus YHR079C, strain IRE1, active compounds read low 0.941 | locus YHR094C, strain hxt1, active compounds read low 0.984 | locus YHR129C, strain ARP1, active compounds read low 0.991 | locus YHR142W, strain chs7, active compounds read low 0.92 | locus YHR200W, strain rpn10, active compounds read low 0.955 | locus YIL066C, strain RNR3, active compounds read low 0.937 | locus YIL073C, strain SPO22, active compounds read low 0.861 | locus YIL125W, strain kgd1, active compounds read low 0.971 | locus YIR030C, strain dcg1, active compounds read low 0.971 | locus YJL092W, strain hpr5, active compounds read low 0.992 | locus YJL095W, strain BCK1 (second series), active compounds read low 0.992 | locus YJL095W, strain BCK1, active compounds read low 0.889 and 0.943 | locus YJL115W, strain asf1, active compounds read low 0.985 | locus YJL129C, strain trk1, active compounds read low 0.93 | locus YJL134W, strain LCB3, active compounds read low 0.983 | locus YJL154C, strain vps35, active compounds read low 0.993 | locus YJL164C, strain tpk1, active compounds read low 0.938 | locus YJL166W, strain qcr8, active compounds read low 0.963 | locus YJL168C, strain set2, active compounds read low 0.978 | locus YJL187C, strain SWE1 (second series), active compounds read low 0.985 | locus YJL187C, strain SWE1, active compounds read low 0.989 | locus YJR043C, strain POL32, active compounds read low 0.99 | locus YJR066W, strain TOR1, active compounds read low 0.852
active: locus YAL021C, strain ccr4, active compounds read low 0.899 | locus YBR021W, strain FUR4, active compounds read low 0.798 | locus YDL192W, strain arf1, active compounds read low 0.916 | locus YDR137W, strain rgp1, active compounds read low 0.693 | locus YDR195W, strain ref2 1.15 [resistant] | locus YDR392W, strain spt3, active compounds read low 0.565 | locus YDR502C, strain sam2, active compounds read low 0.895
